Screening results: PubChem, National Center for Advancing Translational Sciences (NCATS)
In the library only some 12% were active in any assay of this set; here they are far more common.
G9a block: qHTS Assay for Inhibitors of Histone Lysine Methyltransferase G9a; G9a H3K9 monomethylation, AlphaScreen, 2 h; 350,000 tested, 8.8% active; Potency, µM (top dose mostly 102 µM), for the others: at the top dose activity, negative = inhibition, most hits filed as inhibitors; also: % is scaled to controls: 0 for no effect and ±100 for the full control effect; nearly all actives have a fitted effect of over 75% in size
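Compounds were preincubated with 20 nM G9a for 15 min, after which biotinylated H3K9 peptide (500 nM) and SAM (20 uM) started a 2 h room-temperature reaction. Monomethylated product was quantified by antibody-based AlphaScreen chemiluminescence.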
Sfp inh: qHTS Assay for Inhibitors of Bacillus subtilis Sfp phosphopantetheinyl transferase (PPTase). 310,000 tested, 3.5% active. Biochemical Sfp PPTase activity, qHTS. Potency, µM, for inactives: largest response in the series, negative = inhibition, usual class: inhibitors. 4'-phosphopantetheinyl transferase ffp (Bacillus subtilis), Q9F4F7;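 also: the enzyme is Sfp with the accession as filed and its product quenches rhodamine fluorescence; 0% = enzyme reaction without inhibitor and -100% = no enzyme wells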
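Sfp 15 nM + cpd, 15 min RT; start w/ rhodamine-CoA 5 uM, BHQ-2-YbbR 12.5 uM (final); 50 mM Hepes pH 7.6, 10 mM MgCl2, 0.01% NP-40, 0.01% BSA; read 525/598 nm at 0 and 30 min.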
HP1b binding inh: HTS for Inhibitors of HP1-beta Chromodomain Interactions with Methylated Histone Tails; Chromobox protein homolog 1 (Homo sapiens), P83916; AlphaScreen HP1-beta / biotin-H3K9me3 peptide binding; Potency, µM (highest dose often 114 µM), for inactives: top-dose activity change, negative = inhibition, hits mostly inhibitors; 390,000 tested, 0.56% active; AID 540317, 2011; also: nearly all actives have a fitted effect of over 70% in size
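AlphaScreen: HP1-beta (50 nM) preformed 30 min with biotin-H3(1-18)K9me3 peptide (50 nM) in PBS pH 7.4, 0.01% Tween-20. Compound added for 30 min at RT, then streptavidin donor/nickel chelate acceptor beads (10 ug/mL) for 30 min.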
PLK1 PBD inh: qHTS for Inhibitors of PLK1-PDB (polo-like kinase 1 - polo-box domain): Primary Screen; 360,000 tested, 2.8% active; Plk1 PBD binding of FITC phosphopeptide, fluorescence polarization; Potency, µM, for the others: max response, negative = inhibition, hits mostly inhibitors; also: series mostly up to about 57 µM; % is scaled to controls: 0 for no effect and ±100 for the full control effect; nearly all actives have a fitted effect of over 65% in size
JMJD2A Tudor: qHTS Assay for Inhibitors of JMJD2A-Tudor Domain; Lysine-specific demethylase 4A (Homo sapiens), O75164; AlphaScreen JMJD2A-Tudor / H3K4me3 peptide binding; Potency, µM (top dose mostly 114 µM), inactives show top-dose activity change, negative = inhibition, hits mostly inhibitors; 390,000 tested, 4.4% active; AID 504339, 2011; also: % is scaled to controls: 0 for no effect and ±100 for the full control effect; nearly all actives have a fitted effect of over 50% in size
BAZ2B block: qHTS Assay for Inhibitors of BAZ2B; Bromodomain adjacent to zinc finger domain protein 2B (Homo sapiens), Q9UIF8; AlphaScreen BAZ2B-H3K14Ac peptide displacement; Potency, µM (titrated, usually from 114 µM), for the others: at the highest dose activity change, negative = inhibition, most hits filed as inhibitors; 360,000 tested, 4.4% active; also: % is scaled to controls: 0 for no effect and ±100 for the full control effect; nearly all actives have a fitted effect of over 60% in size
Target sequence (Q9UIF8 whole entry, looked up, the tested form may be a part): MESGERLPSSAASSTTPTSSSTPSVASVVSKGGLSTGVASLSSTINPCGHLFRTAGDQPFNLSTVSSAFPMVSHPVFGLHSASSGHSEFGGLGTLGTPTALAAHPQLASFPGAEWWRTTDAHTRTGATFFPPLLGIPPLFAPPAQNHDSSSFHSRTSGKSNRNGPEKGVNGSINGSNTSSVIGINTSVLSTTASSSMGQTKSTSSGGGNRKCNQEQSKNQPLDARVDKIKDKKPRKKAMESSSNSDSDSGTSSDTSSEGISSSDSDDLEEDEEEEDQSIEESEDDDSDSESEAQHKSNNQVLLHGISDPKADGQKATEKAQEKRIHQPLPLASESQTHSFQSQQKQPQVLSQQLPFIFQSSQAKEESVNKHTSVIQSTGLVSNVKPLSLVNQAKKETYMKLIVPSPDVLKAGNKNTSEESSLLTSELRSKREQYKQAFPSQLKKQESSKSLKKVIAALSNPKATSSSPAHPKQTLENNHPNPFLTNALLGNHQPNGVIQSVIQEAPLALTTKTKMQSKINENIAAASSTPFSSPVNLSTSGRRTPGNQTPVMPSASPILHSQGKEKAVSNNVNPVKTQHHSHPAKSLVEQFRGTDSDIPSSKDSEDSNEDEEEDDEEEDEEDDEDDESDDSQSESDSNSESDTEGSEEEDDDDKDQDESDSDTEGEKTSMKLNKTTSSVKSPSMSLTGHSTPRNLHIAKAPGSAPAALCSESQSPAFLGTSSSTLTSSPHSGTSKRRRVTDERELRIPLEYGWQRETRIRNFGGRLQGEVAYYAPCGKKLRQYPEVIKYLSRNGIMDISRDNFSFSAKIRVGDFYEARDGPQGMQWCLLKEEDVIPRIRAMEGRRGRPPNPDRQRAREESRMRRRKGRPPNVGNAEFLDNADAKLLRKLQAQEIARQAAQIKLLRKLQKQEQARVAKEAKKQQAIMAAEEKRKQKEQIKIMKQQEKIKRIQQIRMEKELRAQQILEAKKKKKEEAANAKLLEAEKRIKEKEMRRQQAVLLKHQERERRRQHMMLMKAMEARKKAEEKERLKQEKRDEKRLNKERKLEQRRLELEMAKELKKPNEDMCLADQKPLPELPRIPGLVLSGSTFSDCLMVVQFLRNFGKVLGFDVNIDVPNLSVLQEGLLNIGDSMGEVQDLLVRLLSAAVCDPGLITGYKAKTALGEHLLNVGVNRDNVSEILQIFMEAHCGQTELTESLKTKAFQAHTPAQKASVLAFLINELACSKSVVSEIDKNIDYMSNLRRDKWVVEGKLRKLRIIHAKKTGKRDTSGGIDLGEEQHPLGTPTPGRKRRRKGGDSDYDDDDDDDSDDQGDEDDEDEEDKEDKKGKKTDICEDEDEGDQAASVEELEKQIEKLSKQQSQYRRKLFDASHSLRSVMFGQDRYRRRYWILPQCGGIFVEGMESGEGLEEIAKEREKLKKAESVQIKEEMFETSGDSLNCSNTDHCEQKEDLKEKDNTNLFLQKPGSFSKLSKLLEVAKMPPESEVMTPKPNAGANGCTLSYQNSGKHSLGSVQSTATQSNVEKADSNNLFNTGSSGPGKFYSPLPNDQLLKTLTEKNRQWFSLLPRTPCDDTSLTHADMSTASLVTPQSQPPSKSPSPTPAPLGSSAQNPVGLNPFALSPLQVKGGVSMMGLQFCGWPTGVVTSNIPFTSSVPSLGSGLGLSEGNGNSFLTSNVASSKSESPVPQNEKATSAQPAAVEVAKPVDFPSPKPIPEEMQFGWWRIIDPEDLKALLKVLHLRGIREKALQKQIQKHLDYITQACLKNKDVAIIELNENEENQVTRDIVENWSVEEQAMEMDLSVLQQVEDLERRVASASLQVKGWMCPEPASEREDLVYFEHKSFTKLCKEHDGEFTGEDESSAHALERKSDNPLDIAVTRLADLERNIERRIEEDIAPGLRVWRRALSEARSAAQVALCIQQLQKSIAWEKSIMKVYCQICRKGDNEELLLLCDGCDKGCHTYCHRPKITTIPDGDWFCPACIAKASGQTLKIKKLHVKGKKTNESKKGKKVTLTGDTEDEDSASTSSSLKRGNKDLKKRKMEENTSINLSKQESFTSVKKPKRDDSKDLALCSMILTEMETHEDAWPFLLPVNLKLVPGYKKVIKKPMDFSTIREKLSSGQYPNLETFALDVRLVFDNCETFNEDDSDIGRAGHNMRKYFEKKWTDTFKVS
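AlphaScreen luminescence quantifies BAZ2B engagement of H3K14Ac peptide; the protein and biotinylated peptide are both at 50 nM final, buffer PBS pH 7.4 with 0.01% Tween-20, all steps at room temperature.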
Numbers without * were called inactive; ? = inconclusive; nt = no result given; [ ] = remark or other dose. Calls follow the shape of the dose curve; as a rule, active = well fitted curve in the direction sought with a large enough effect; inconclusive = small, poorly fitted or top-dose-only effect, or another doubt; inactive = no such curve, though single readings can be large; an effect the other way counts as inactive or inconclusive. Potency is read from the fitted curve at half-maximal effect.

SMILES	G9a block	Sfp inh	HP1b binding inh	PLK1 PBD inh	JMJD2A Tudor	BAZ2B block
CCN(CC)c1ccc(S(=O)(=O)N2CCCCC2)cc1NC(=O)C1CCC1	1%[0.501 µM]	nt	27%	2%	-3%	?
CSCCC1COC(c2cccs2)=N1 (stereo not given)	0.89µM*	3%	14%	-6%	-22%	nt
O=C1Nc2ccccc2S/C1=C/c1cccs1	2%	18%	17%	-3%	-18%	-21%
COCCn1c(=O)c(-c2cn(C)c3ccccc23)nc2cnc(Oc3ccc(OC)cc3)nc21	-1%[12.7 µM]	-1%	nt	nt	nt	nt
COc1cccc(CNc2ccccn2)c1O	-2%[0.501 µM]	15%	26%	-8%	-18%	3%
CN(Cc1ccccc1)C(=O)[C@H]1CCC(=O)N1Cc1ccco1	45µM*	?	43%	-6%	-5%	-22%
Cc1ccc(/C=C2/N=C(c3ccccc3)NNC2=O)cc1	14µM*	21%	12%	-24%	-34%	-20%
O=C(CCC(=O)Nc1nnc(C2CCCCC2)s1)NCc1ccc(F)cc1	-21%	-5%	29%	-9%	-4%	-4%
N#C/C(=C/c1ccncc1)c1nc2ccccc2c(=O)[nH]1	45µM*	-17%	26%	-17%	-9%	-35%
CCOC(=O)CSc1nnc(CSc2nc(N)c3c(C)c(C)sc3n2)n1-c1ccccc1	45µM*	3%	14%	-3%	-28%	6%
COc1ccc(CNc2ncncc2-c2ccc(N(C)C)cc2)c(OC)c1	-1%[0.501 µM]	79µM*	nt	nt	nt	nt
CCOC(=O)C1=C(CN(C)Cc2ccccc2)NC(=O)NC1c1ccc(OC(C)C)cc1 (stereo not given)	-31%[59 µM]	nt	-7%	nt	?	nt
CC(=O)C1=C(O)C(=O)N(CC#N)C1c1cccs1 (stereo not given)	-5%[59 µM]	-19%	14%	-3%	79µM*	-11%
CC(C)(C)OC(=O)N(CCc1ccccc1)Cc1cccc(OCc2cccc(NC(=O)c3ccccc3)c2)c1	nt	nt	20%	24µM*	?	nt
COc1cccc(NC(=O)CSc2nc3ccccc3n2C)c1	3%[59 µM]	3%	-6%	17µM*	?	-9%
COc1ccc(Cc2nc3ccccc3c(=O)n2N)cc1OC	nt	nt	30%	-15%	-7%	nt
CCCCSc1nc2c(cc1C#N)CCC2	4µM*	?	203%	-9%	154%	198%
O=S(=O)(Nc1ccc2c(c1)nc1n2CCN(Cc2ccccc2)C1)c1ccccc1	?	-11%	12%	-17%	-33%	20%
Cc1cccc2cc3c(N)c(C(=O)Nc4ccc(N5CCOCC5)cc4)sc3nc12	?	?	-6%	-4%	-34%	-36%
c1ccc(CCn2cnc3ccccc32)cc1	64%	15%	27%	1%	-14%	-1%
COC1=C(Nc2ccccc2)C(=O)C(OC)=C(Nc2ccccc2)C1=O	nt	nt	20%[57 µM]	0%	-17%	nt
COc1ccc2c(C)cc(=S)[nH]c2c1	40µM*	?	15%	11µM*	-16%[11.4 µM]	-27%
COC(=O)C1=C(C(=O)OC)C(c2ccc(OC)c(OC)c2)c2sc(=O)[nH]c2S1 (stereo not given)	28µM*	20µM*	-9%	-9%	40µM*	-34%
COc1ccc(-c2csc(C(NC(C)=O)c3ccc(F)c(F)c3)n2)cn1 (stereo not given)	nt	nt	nt	-6%	nt	nt
CC[C@]1(O)C[C@@H]2CN(CCc3c([nH]c4ccccc34)[C@@](C(=O)OC)(c3cc4c(cc3OC)N(C)C3[C@]45CCN4CC=C[C@](CC)(C45)[C@@H](OC(C)=O)[C@]3(O)C(=O)OC)C2)C1 (stereo not given in full)	14µM*	17%	nt	nt	nt	nt
SMILES	G9a block	Sfp inh	HP1b binding inh	PLK1 PBD inh	JMJD2A Tudor	BAZ2B block
Nc1nc(N)c2nc(-c3ccccc3)c(N)nc2n1	-4%[59 µM]	4%	22%	-12%	-20%	12%
Cc1c(NC(=S)NC(=O)c2sc3ccccc3c2Cl)cccc1C(=O)O	4.5µM*	-15%	-7%	-24%	?	50µM*
CCN(CC)CCn1c(NCc2nc3ccccc3n2Cc2ccccc2)nc2ccccc21	?	2%	6%	2%	?	?
COc1ccccc1CC(=O)N1CCN(c2ccccn2)CC1	4%[59 µM]	-6%	16%	1%	-7%	6%
CCc1cccc(N2C(=O)CSC23C(=O)N(Cc2ccccc2F)c2ccccc23)c1 (stereo not given)	-31%[59 µM]	nt	39%	nt	-18%	-18%
CSCC[C@H](NC(=O)[C@H](Cc1c[nH]c2ccccc12)NC(=O)CCNC(=O)OC(C)(C)C)C(=O)N[C@@H](CC(=O)O)C(=O)N[C@@H](Cc1ccccc1)C(N)=O	nt	-9%	nt	nt	nt	nt
CC(C)(C)c1ccc(S(=O)(=O)NCC(=O)Nc2sc3c(c2C(N)=O)CCCC3)cc1	50µM*	-7%	-6%	27µM*	-29%[11.4 µM]	2%
CCOC(=O)c1c(N)sc(-c2ccccc2)c1C	8.9µM*	?	?	19µM*	?	-36%
COc1ccc(/C=C/C(=O)OCC(=O)N2CC(=O)Nc3ccccc32)cc1S(=O)(=O)N1CCOCC1	56µM*	-1%	40%	-4%	-18%	-11%
O=S(=O)(O)c1cccc2cccc(Nc3ccccc3)c12	nt	nt	16%	15µM*	50µM*	nt
CCCCc1nc(N2CCN(C(=O)c3ccco3)CC2)c(C#N)c2c1CCCC2	-11%	45µM*	12%	-20%	-13%	?
Cc1nc2n(c(=O)c1CCN1CCC(c3noc4cc(F)ccc34)CC1)CCCC2O (stereo not given)	30µM*	nt	nt	nt	nt	nt
CCCCNC(=O)c1ccccc1SCc1c(C)noc1C	98%	-5%	33%	-15%	2%	8%
O=S(=O)(c1ccc2oc(=S)[nH]c2c1)N1CCCCC1	45µM*	9%	14%	-23%	-18%	-1%
O=C(Nc1ccc(-n2cnnn2)cc1)c1cccc(S(=O)(=O)N2CCCC2)c1	-3%[59 µM]	nt	36%	-3%	-14%	9%
COc1cc(/C=N/N2CCN(c3ccccc3)CC2)cc(OC)c1OC(C)=O	18%[0.501 µM]	2%	?	-5%	56µM*	45µM*
